GLA inh pH 4.5: qHTS Assay for Inhibitors of Human alpha-Galactosidase at pH 4.5. 230,000 tested, under 10 active. Alpha-galactosidase A (Homo sapiens), P06280. activity change, negative = inhibition, % at 105 µM. purified enzyme, 4-MU-alpha-Gal fluorescence, pH 4.5;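 also: 0% = full activity with enzyme and -100% = basal without enzyme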
Target sequence (P06280 whole entry, looked up): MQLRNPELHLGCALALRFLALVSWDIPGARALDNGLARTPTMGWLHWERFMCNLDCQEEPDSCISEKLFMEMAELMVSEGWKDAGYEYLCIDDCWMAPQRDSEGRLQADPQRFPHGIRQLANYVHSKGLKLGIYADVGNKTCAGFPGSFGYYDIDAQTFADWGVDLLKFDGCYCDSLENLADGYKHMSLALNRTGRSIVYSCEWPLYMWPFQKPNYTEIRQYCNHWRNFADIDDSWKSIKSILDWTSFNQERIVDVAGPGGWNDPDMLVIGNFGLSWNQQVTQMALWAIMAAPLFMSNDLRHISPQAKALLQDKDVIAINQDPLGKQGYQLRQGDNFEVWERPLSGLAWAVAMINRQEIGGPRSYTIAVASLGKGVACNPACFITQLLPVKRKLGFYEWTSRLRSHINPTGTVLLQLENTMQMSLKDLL
N370S GC mod: qHTS Assay for Inhibitors and Activators of N370S glucocerebrosidase as a Potential Chaperone Treatment of Gaucher Disease; Lysosomal acid glucosylceramidase (Homo sapiens), P04062; N370S GC spleen homogenate, 4MU-glucoside fluorescence; Potency, µM (titrated, usually from 59.4 µM), for inactives: at the highest dose activity change, negative = inhibition, hits mostly inhibitors; actives 0.092% (n = 330,000);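 also: potency is read from the fitted curve at half-maximal effect; 0% = full enzyme activity and -100% = no enzyme basal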
aGlu spleen mod: qHTS Assay for Inhibitors and Activators of Human alpha-Glucosidase From Spleen Homogenate | Lysosomal alpha-glucosidase (Homo sapiens), P10253 | human spleen homogenate, 4-MU-alpha-glucoside fluorescence | Potency, µM (series often up to 79.9 µM), for the others: at the top dose activity change, negative = inhibition, usual class: inhibitors | actives 0.006% (n = 240,000) | AID 2112, 2009;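 also: potency is read from the fitted curve at half-maximal effect; 0% = enzyme with vehicle and -100% = no enzyme basal signal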
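Human spleen homogenate (1 ug) incubated with compounds and 1 mM 4-methylumbelliferyl-alpha-D-glucopyranoside in pH 5.0 citrate/phosphate buffer, 37 C, 40 min. Stopped at pH 10; 4-MU fluorescence (Ex 365/Em 440 nm); AC50 by Hill fit.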
GLA spleen mod: qHTS Assay for Inhibitors and Activators of Human alpha-Galactosidase From Spleen Homogenate. Alpha-galactosidase A (Homo sapiens), P06280. human spleen homogenate, 4MU-alpha-Gal fluorescence, 40 min. actives 0.008% (n = 240,000). Potency, µM (titrated, usually from 80 µM), without a hit: at the top dose activity change, negative = inhibition, usual class: inhibitors;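 also: potency is read from the fitted curve at half-maximal effect; 0% = enzyme with vehicle and -100% = no enzyme basal signal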
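Human spleen homogenate (1 ug) as enzyme source, 4-methylumbelliferyl-alpha-D-galactopyranoside 1 mM final, citrate/phosphate pH 5.0 with 0.01% Tween-20. Compounds 40 min at 37C, NaOH/glycine stop; fluorescence Ex 365/Em 440, Hill-fit AC50.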
GAA inhib: qHTS Assay for Inhibitors of Human alpha-Glucosidase as a Potential Chaperone Treatment of Pompe Disease. actives 0.005% (n = 200,000). Lysosomal alpha-glucosidase (Homo sapiens), P10253. Potency, µM (series often up to 76.9 µM), for the others: at the highest dose activity change, negative = inhibition, hits mostly inhibitors. AID 1466, 2008. purified human GAA, 4-MU-alpha-glucoside fluorescence;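 also: potency is read from the fitted curve at half-maximal effect; plate controls were uninhibited enzyme wells for no effect and no-enzyme background for full effect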
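Human enzyme at 4 nM with 400 uM 4-methylumbelliferyl-alpha-D-pyranoside, citrate/phosphate buffer pH 5.0, 0.005% Tween-20, 20 min at room temperature. Compounds up to 77 uM. 4-MU fluorescence (Ex 365/Em 440) read after NaOH/glycine stop; AC50 from Hill fit.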
GAA glycogen: qHTS Assay for Inhibitors and Activators of Human alpha-Glucosidase Cleavage of Glycogen; recombinant GAA, glycogen substrate, Amplex Red glucose oxidase fluorescence; Potency, µM (highest dose often 76.4 µM), for the others: top-dose activity change, negative = inhibition, hits mostly inhibitors; actives 0.38% (n = 300,000); Lysosomal alpha-glucosidase (Homo sapiens), P10253; AID 2100, 2009;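 also: potency is read from the fitted curve at half-maximal effect; 0% = full enzyme reaction and -100% = no-enzyme basal signal; the screen sought inhibitors and activators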
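Recombinant human alpha-glucosidase (4 nM final) hydrolysed bovine liver glycogen (30 ug) for 40 min at 37 C in pH 5.0 citrate/phosphate with 0.01% Tween-20. Released glucose detected by glucose oxidase/Amplex Red, Ex 573/Em 610 nm. Compounds up to 77 uM; AC50 from Hill fits.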
The depositor's hits bear a star; u = inconclusive; x = no result shown; [ ] = dose if it differs, or a comment. Most compounds without a hit are left out; they make up all but 0.41% or so of the library. Calls follow the shape of the dose curve; as a rule, active = well fitted curve in the direction sought with a large enough effect; inconclusive = small, poorly fitted or top-dose-only effect, or another doubt; inactive = no such curve, though single readings can be large; an effect the other way counts as inactive or inconclusive.

SMILES	GLA inh pH 4.5	N370S GC mod	aGlu spleen mod	GLA spleen mod	GAA inhib	GAA glycogen
Cn1c(=O)n2n(c1=O)[C@H]1[C@H](O)[C@H]3O[C@@H]3/C(=N/OC[C@@H](O)COCc3ccco3)[C@@H]1CC2	x	-14.5%[12.8 µM]	-17.5%[17.4 µM]	-2.8%[17.5 µM]	x	x
COc1cc(CNc2ccc3[nH]c(=O)[nH]c3c2)cc(Br)c1OCC(=O)NC(C)(C)C	-2.5	x	-4.8%	-1.4%	-14.5%	14.1µM*
COc1cc([C@@H]2CC(=O)c3c(O)cc(O)cc3O2)ccc1O	x	-5.0%	15.9%	18.1%	x	x
CCS(=O)(=O)N1CC(=O)N(c2ccc(Cl)cc2)C(C)(C(=O)NC2CCCCC2)C1 (configuration not stated)	x	x	x	x	x	16.4%[76.3 µM]
Cc1ccc([N+](=O)[O-])cc1Nc1nc(N2CCCC2)nc(N2CCCC2)n1	x	-8.3%	x	x	x	31.6µM*
O=C(c1cccc2ccccc12)N1CCCCC1	x	-2.0%	x	x	x	-7.6%[76.3 µM]
O=c1cc(-c2ccc(F)cc2)[nH][nH]1	8.1	-4.7%	-0.5%	-2.2%	-1.9%	-4.5%
COC(=O)C1=C[C@@H](C(=O)OC)[C@@H]2C3=C(C(=O)[C@@]2(CC(C)C)NC(=O)c2ccccc2)[C@H](C)n2c(=O)n(-c4ccccc4)c(=O)n2[C@@H]3C1	x	-8.2%	0.6%	-7.1%	x	x
Nc1nonc1N/N=C/c1c(O)ccc2ccccc12	-8.3	-4.3%	-2.3%	6.1%	u	9.92µM*
COc1ccc(S(=O)(=O)c2c(C)c(NS(=O)(=O)c3ccccc3)cc(C)c2O)cc1	-0.8	10.8%	-4.1%	-1.2%	-1.9%	u
CCOC(=O)C1=C(c2ccccc2)NC(=O)NC1c1cc(Cl)c(O)c(OC)c1 (configuration not stated)	0.6	0.8%	-3.1%	6.5%	-2.6%	-28.7%
Nc1ncnc2c1nc(N1CCCCC1)n2[C@@H]1O[C@@H]2COP(=O)(O)O[C@H]2[C@H]1O	x	-15.2%	-1.8%	4.4%	x	x
O=C1C=CC(=O)C2=C1C1c3ccccc3C2c2ccccc21	-8.3	-9.3%	-3.8%	3.7%	x	x
Cc1ccc(NC(=S)NNc2ccc([N+](=O)[O-])cc2S(=O)(=O)Nc2ccccc2C(=O)O)cc1C	-1.9	9.6%	0.5%	-2.3%	0.1%	22.4µM*
COc1cccc2c1cc1c(=O)n(CC(=O)N3CCN(c4cccc(C)c4)C(C)C3)nc(C)n12 (configuration not stated)	x	x	x	x	x	-9.5%[76.3 µM]
CCOC(=O)CN=C1CC(C)(C)CC2=C1Sc1ncnc(N(C)C)c1N2	0.1	-3.7%	-0.5%	5.8%	0.5%	28µM*
CCOc1ccc(N2Nc3n[nH]c(N)c3N2)cc1	-4.3	-10.9%	-13.6%	-2.5%	-8.2%	22.4µM*
CC1Sc2ccc(S(=O)(=O)CCC(=O)Nc3cc(F)ccc3F)cc2NC1=O (configuration not stated)	x	10µM*	x	x	x	x
O=C(O)C1OC(Oc2cc3oc(-c4ccccc4)cc(=O)c3c(O)c2O)C(O)C(O)C1O (configuration not stated)	2.4	22.1%	-4.4%	-2.3%	2.4%[15.4 µM]	6.31µM*
Cc1ccc(/C=N/c2sc3c(c2C#N)CCCCC3)o1	2.3	6.7%	3.7%	4.2%	-2.8%	u
Oc1ccccc1Nc1nc(NCC2CCCO2)c2ccccc2n1 (configuration not stated)	-8.7	u	0.5%	3.9%	u	8.84µM*
Cc1cc(O)c(NC(=O)c2ccco2)cc1C	-3.2	6.7%	-14.9%	-6.2%	-4.5%	11.2µM*
C/C(=N\N1CCN(C2c3ccccc3-c3ccccc32)CC1)c1cccnc1	2.0	8.1%	-21.6%	3.1%	11.6%	31.6µM*
O=C(Nc1nccs1)C1CC=CC2CCN(Cc3ccc(Cl)c(Cl)c3)C(=O)C21 (configuration not stated)	x	1.6%	-1.2%	3.7%	x	x
O=C(c1cccc2cccc(O)c12)N1CCCCC1	0.4	-10.1%	1.7%	7.0%	5.3%	25.1µM*
SMILES	GLA inh pH 4.5	N370S GC mod	aGlu spleen mod	GLA spleen mod	GAA inhib	GAA glycogen
OCCNc1nc(Nc2ccccc2)nc(Nc2ccccc2)n1	-1.9	11.2µM*	-2.5%	-1.2%	-2.5%	2.2%
CCC/C=C1/CCCOC(C(=O)NCCOC)(C(F)(F)F)C1 (configuration not stated)	x	-1.6%	13.9%	9.3%	x	x
Cc1ccc(S(=O)(=O)NNC(=O)c2snnc2C)cc1	1.9	-13.3%	-0.4%	0.7%	-5.0%	25.1µM*
COc1cccc(CNc2ccc(Br)cn2)c1O	-21.6	1.4%	-3.3%	-3.0%	-13.2%	u
CCOc1cc(/C=C2\SC(=O)N=C2N)ccc1O	-3.6	-6.9%	-2.2%	6.1%	-4.6%	-22.6%
Oc1ccc(/C=N/Nc2ccnc3cc(Cl)ccc23)cc1O	-0.7	-11.0%	0.0%	6.7%	x	44.7µM*
CCOc1ccc(Nc2nc(Cc3nnc(SCC(=O)O)o3)cs2)cc1	-12.9	-11.3%	-4.4%	-1.2%	8.3%	14.1µM*
COc1cc2c(cc1OC)C(C(C(=O)N(CCc1ccc(OC)c(OC)c1OC)CCc1ccc(OC)c(OC)c1OC)c1ccccc1)=NCC2 (configuration not stated)	-8.9	-9.4%	3.6%	4.4%	x	x
Cc1ccc(CNc2ccc(N3CCOCC3)c(Cl)c2)cc1	x	9.0%	x	x	x	x
Cc1ccsc1C=Nc1c(C)n(C)n(-c2ccccc2)c1=O	-10.1	3.8%	2.3%	11.8%	5.8%	3.14µM*
O=C(NNc1ccc(C2CCCCC2)cc1)C(O)(c1ccccc1)c1cccs1 (configuration not stated)	-8.6	u	-15.2%	6.3%	-14.2%	20µM*
COc1cc(/C=N/N=C2/C(=O)Nc3ccccc32)ccc1O	1.9	-0.6%	-4.9%	-14.7%	u	-1.3%
Cc1c(N=Cc2ccncc2)c(=O)n(-c2ccccc2)n1C	5.2	-15.1%	0.1%	0.6%	6.6%	12.5µM*
C(=N\Nc1nc2ccccc2[nH]1)/c1ccc2c(c1)OCCO2	-9.9	-4.9%	0.6%	-7.1%	-8.9%	12.6µM*
CCCc1cc(=O)[nH]c(Nc2cccc(Cl)c2Cl)n1	x	x	x	x	x	-7.8%[76.3 µM]
CNc1ncnc2ccc(-c3cccc(OC)c3)cc12	x	8.91µM*	-2.6%	-29.1%	x	x
COc1cccc(C(=O)Nc2ccc3nc(N4CCOCC4)cc(C)c3c2)c1	-8.8	10µM*	7.5%	5.8%	-6.2%	-2.9%
CCS(=O)(=O)Nc1cc(-c2cn3ccc(C)cc3n2)ccc1C	x	x	x	x	x	11.2%[76.3 µM]
Oc1ccc(NC(=S)Nc2ccc(F)cc2)cc1	x	-17.7%	x	x	x	11.2µM*
